From PubChem BioAssay
“And” between values parts separate entries of the source, which are not always exact repeats. Equal entries are not always repeated. A structure can be active in one record and inactive in another. The source made the active and inactive calls. Unless noted, the rule behind the calls is not given here.

Assays:
[1] = HepG2 liver cancer cell viability effects, profiling panel, resazurin fluorescence, 24 h, PK04 Diversity Set (AID 1172); settings: higher = more signal; note: test concentration not given here
[2] = basal S. cerevisiae growth modulation, no modifier, primary screen, OD600, strain BY4716, 24 h, basal condition (AID 1173); settings: OD600, 24 h, higher = more signal, called active from +8 up or from −8 down
[3] = MM1S myeloma cell viability, profiling panel, resazurin fluorescence, basal, 24 h, PK04 Diversity Set (AID 1174); settings: higher = more signal, called active from +8 up or from −8 down;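 note: MM1S multiple myeloma cell line; test concentration not given here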
[4] = molecular target: Dihydroorotate dehydrogenase (quinone), mitochondrial (Plasmodium falciparum (isolate 3D7)) (UniProt Q08210); assay: PfDHODH enzyme inhibitors, primary screen, biochemical, C-terminal His tag, absorbance 600 nm (AID 1175); settings: DCIP absorbance 600 nm, higher = more signal, called active from +8 up or from −8 down;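 note: recombinant parasite enzyme with a five histidine tag at its C terminus; test concentration not given here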
Dihydroorotate dehydrogenase (quinone), mitochondrial (Plasmodium falciparum (isolate 3D7)), sequence (Q08210 whole entry, looked up): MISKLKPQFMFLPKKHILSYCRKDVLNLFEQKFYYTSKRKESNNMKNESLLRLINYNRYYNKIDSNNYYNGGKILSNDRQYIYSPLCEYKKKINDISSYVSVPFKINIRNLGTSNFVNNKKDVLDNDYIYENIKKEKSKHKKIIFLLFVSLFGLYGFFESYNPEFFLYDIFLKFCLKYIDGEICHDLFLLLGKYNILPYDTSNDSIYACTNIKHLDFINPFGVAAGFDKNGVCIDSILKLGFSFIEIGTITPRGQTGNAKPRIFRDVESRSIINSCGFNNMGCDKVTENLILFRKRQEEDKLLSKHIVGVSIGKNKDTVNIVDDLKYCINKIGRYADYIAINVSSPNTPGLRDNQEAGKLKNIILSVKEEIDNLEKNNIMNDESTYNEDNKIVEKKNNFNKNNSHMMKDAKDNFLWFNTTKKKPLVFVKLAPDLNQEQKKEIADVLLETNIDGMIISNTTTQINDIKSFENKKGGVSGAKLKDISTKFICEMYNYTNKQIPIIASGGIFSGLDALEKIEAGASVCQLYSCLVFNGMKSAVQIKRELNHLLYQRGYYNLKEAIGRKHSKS

[5] = P. aeruginosa biofilm formation inhibitors, primary screen, strain PAO1, LB-PBS medium, absorbance 600 nm (AID 1176); note: test concentration not given here; settings: P. aeruginosa PAO1 growth/biofilm, A600, 12 h; higher = more signal
[6] = S. cerevisiae RM11-1a growth modifiers, primary screen, strain RM11-1a, OD600, basal, 24 h (AID 1177); settings: OD600, 24 h, higher = more signal, called active from +8 up or from −8 down;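 note: cultures grown under basal conditions with no added stressor; test concentration not given here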
[7] = E. coli acrAB mutant growth effects, primary screen, E. coli filamentation inducers, strain DRC39, OD650, 24 h (AID 1178); settings: higher = more signal, called active from +8 up or from −8 down;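 note: growth measured as culture turbidity by optical density at 650 nm; test concentration not given here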
[8] = E. coli acrAB mutant growth effects, primary screen, E. coli filamentation inducers, strain DRC39, OD650, 48 h (AID 1179);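 note: screen aims at cell division blockers that make cells filament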; settings: E. coli DRC39 delta-acrAB growth, higher = more signal, called active from +8 up or from −8 down
[9] = RPMI8226 myeloma cell viability, profiling panel, resazurin fluorescence, basal, 24 h, PK04 Diversity Set (AID 1180); settings: higher = more signal;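 note: RPMI8826 multiple myeloma cell line at 5000 cells per well; test concentration not given here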
[10] = molecular target: E3 ubiquitin-protein ligase XIAP (Homo sapiens) (UniProt P98170); assay: XIAP binders, primary screen, biophysical, small-molecule microarray, fluorescence 635 nm (AID 1181); settings: small-molecule microarray binding, higher = more signal;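 note: score merges 667 nm emission and signal to noise over triplicate slides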
E3 ubiquitin-protein ligase XIAP (Homo sapiens), sequence (P98170 whole entry, looked up): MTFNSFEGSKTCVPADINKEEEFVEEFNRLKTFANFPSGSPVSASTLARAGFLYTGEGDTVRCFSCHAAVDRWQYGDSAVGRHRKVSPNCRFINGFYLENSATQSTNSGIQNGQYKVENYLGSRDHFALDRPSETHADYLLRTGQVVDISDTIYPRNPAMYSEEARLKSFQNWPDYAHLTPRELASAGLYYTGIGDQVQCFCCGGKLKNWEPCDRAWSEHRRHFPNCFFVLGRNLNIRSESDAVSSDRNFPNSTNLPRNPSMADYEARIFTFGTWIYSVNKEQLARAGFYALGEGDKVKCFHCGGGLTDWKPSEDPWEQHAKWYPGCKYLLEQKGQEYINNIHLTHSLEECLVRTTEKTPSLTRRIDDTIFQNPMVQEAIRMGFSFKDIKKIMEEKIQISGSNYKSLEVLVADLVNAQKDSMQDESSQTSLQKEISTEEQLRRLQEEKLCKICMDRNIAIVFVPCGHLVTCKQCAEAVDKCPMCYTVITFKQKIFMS

| SMILES | z-score [1] | z-score [2] | z-score [3] | composite z-score [4] | z-score [5] | z-score [6] | z-score [7] | z-score [8] | z-score [9] | composite z-score [10] |
| --- | --- | --- | --- | --- | --- | --- | --- | --- | --- | --- |
| CCN1C(=O)[C@H]2[C@H]3[C@H](O)[C@H](O)CC(=NOC[C@@H](O)COCc4ccco4)[C@@H]3CC[C@H]2C1=O | -0.113 and -1.03 | 1.31 (inactive) and 0.252 (inactive) | -0.413 (inactive) and -0.696 (inactive) | 0.489 (inactive) and 0.529 (inactive) | -0.601 (inactive) and -0.385 (inactive) | 0.567 (inactive) and 0.24 (inactive) | -0.357 (inactive) and -1.05 (inactive) | -0.463 (inactive) and -0.657 (inactive) | -0.575 and -0.287 | -0.0666 and -0.121 |
| CCOC(=O)c1ccc(NC(=O)O[C@H]2[C@H](OC(=O)Nc3ccccc3)[C@H](OC(=O)Nc3ccccc3)[C@@H](OC)O[C@@H]2CO)cc1 | -1.03 and -1.82 | 0.645 (inactive) and -0.301 (inactive) | -1.75 (inactive) and -3.01 (inactive) | -0.299 (inactive) and -0.597 (inactive) | 2.37 (inactive) and 1.74 (inactive) | 2.14 (inactive) and 0.971 (inactive) | -0.468 (inactive) and 0.363 (inactive) | 0.496 (inactive) and -0.189 (inactive) | -1.53 and -2.7 | 0.23 and 0.108 |
| COC(=O)C1=C2N(Cc3ccccc3)C(C)=C(C(=O)OC)[C@@H](c3ccccc3)N2C(=O)[C@](O)(C(=O)OC)C1 | 1.08 and -0.565 | -0.875 (inactive) and -0.828 (inactive) | 0.7 (inactive) and 0.349 (inactive) | 0.268 (inactive) and -0.608 (inactive) | -0.318 (inactive) and 0.216 (inactive) | -0.321 (inactive) and 0.0615 (inactive) | 0.0099 (inactive) and -0.163 (inactive) | -0.184 (inactive) and -0.224 (inactive) | 1 and -0.272 | 0.0623 and 0.43 |
| CO[C@H]1COC(=O)CC=C[C@H](C)[C@H](OC)COC(=O)[C@@H](C)COC(=O)CC=C[C@@H]1C | 0.492 and 0.464 | -0.415 (inactive) and -1.07 (inactive) | 0.429 (inactive) and 0.802 (inactive) | 0.175 (inactive) and 0.55 (inactive) | -0.519 (inactive) and -0.118 (inactive) | -0.436 (inactive) and -0.638 (inactive) | 0.945 (inactive) and 1.12 (inactive) | 0.658 (inactive) and 1.09 (inactive) | 0.168 and 0.365 | 0.0256 and -0.202 |
| C=CCN(CCCCC)C(=O)C(c1cccs1)N(CCOCCO)C(=O)/C=C\C(=O)O (stereo not given) | -0.925 and -0.111 | -0.397 (inactive) and -0.258 (inactive) | -0.223 (inactive) and 0.149 (inactive) | -1.15 (inactive) and -1.27 (inactive) | 0.0126 (inactive) and -0.401 (inactive) | -1.37 (inactive) and -1.48 (inactive) | -0.388 (inactive) and 0.106 (inactive) | 0.526 (inactive) and 0.855 (inactive) | 0.096 and -0.165 | 0.548 and -0.0273 |
| CCN1C(=O)[C@H]2[C@H]3[C@H](O)[C@H](O)CC(=NOC)[C@@H]3CC[C@H]2C1=O | 0.146 | -1.88 (inactive) | 0.0831 (inactive) | -0.581 (inactive) | 0.924 (inactive) | -0.458 (inactive) | 0.759 (inactive) | 0.953 (inactive) | 0.0325 | 0.487 |
| C=C[C@@H](C)[C@@H](O)c1ccc(OCCO)cc1 | 0.162 and 0.223 | -3.96 (inactive) and -2.81 (inactive) | -0.435 (inactive) and 0.286 (inactive) | 0.0788 (inactive) and -1.03 (inactive) | 0.331 (inactive) and 0.838 (inactive) | 0.909 (inactive) and 1.21 (inactive) | 1.12 (inactive) and 0.982 (inactive) | 0.795 (inactive) and 1.13 (inactive) | -0.112 and 0.616 | 0.103 and -0.15 |
| CC(C)=NOC[C@@H](O)COCc1ccco1 | -0.907 | 0.14 (inactive) | -1.09 (inactive) | 0.102 (inactive) | -0.324 (inactive) | 0.534 (inactive) | 0.745 (inactive) | 0.41 (inactive) | -1.11 | 0.0576 |
| COCn1c2ccccc2c2nnc(C(C)=O)nc21 | -0.159 and -0.565 | -1.93 (inactive) and -2 (inactive) | -0.0104 (inactive) and 0.0255 (inactive) | -2.39 (inactive) and -2.01 (inactive) | -0.907 (inactive) and -0.576 (inactive) | 0.204 (inactive) and -0.16 (inactive) | -1.12 (inactive) and -1.17 (inactive) | -1.07 (inactive) and -1.34 (inactive) | -0.261 and -0.35 | -0.0095 and -0.065 |
| C=CCN(CCCC)C(=O)C(c1cccs1)N(C(=O)/C=C\C(=O)O)c1c(Cl)cccc1CO (stereo not given) | 0.766 and 0.197 | 0.405 (inactive) and -0.407 (inactive) | -1.21 (inactive) and -0.193 (inactive) | 0.005 (inactive) and 0.0035 (inactive) | 0.991 (inactive) and 0.922 (inactive) | 0.201 (inactive) and 0.0171 (inactive) | 0.591 (inactive) and 0.408 (inactive) | 0.339 (inactive) and 0.354 (inactive) | -0.101 and -0.108 | -0.0857 and -0.0807 |
| CCOC(=O)C[C@H]1[C@H](OC(=O)c2ccccc2-c2ccccc2)[C@@H](NC(=O)c2ccccc2)c2cc(OCCCO)ccc2N1C(=O)c1ccc2ccccc2n1 | 0.578 and -0.48 | -0.602 (inactive) and 1.01 (inactive) | 0.602 (inactive) and -0.924 (inactive) | 0.139 (inactive) and -0.264 (inactive) | -0.152 (inactive) and 0.432 (inactive) | -0.26 (inactive) and -0.698 (inactive) | 1.39 (inactive) and -0.851 (inactive) | 0.845 (inactive) and -0.687 (inactive) | -0.236 and -0.847 | -0.227 and 0.0451 |
| C[N+](C)(C)CCCCNC(=O)[C@H]1C[C@H]2C(=O)N[C@@H](CCCC[N+](C)(C)C)C(=O)N2[C@H]1c1ccc(O)cc1 | -0.168 and 0.0318 | 0.889 (inactive) and 0.811 (inactive) | -0.531 (inactive) and -0.416 (inactive) | -29.8 (active) and -29.4 (active) | 0.227 (inactive) and 2.5 (inactive) | 0.659 (inactive) and 0.409 (inactive) | 0.0769 (inactive) and -0.869 (inactive) | 0.0835 (inactive) and -1.41 (inactive) | -0.891 and -1.06 | 0.104 and 0.0015 |
| C=CCN(C(=O)C1N(C(C)(C)CO)C(=O)C2C(C(=O)O)C3C=CC21O3)C(C)(C)C (stereo not given) | -0.724 and -0.381 | 1 (inactive) and 0.053 (inactive) | -0.638 (inactive) and 0.113 (inactive) | 1.3 (inactive) and -0.307 (inactive) | -0.456 (inactive) and 0.109 (inactive) | 1.16 (inactive) and 1.25 (inactive) | -0.706 (inactive) and 0.32 (inactive) | -0.687 (inactive) and 0.356 (inactive) | -0.319 and -0.0012 | -0.326 and -0.212 |
| C=CCN(CCCCC)C(=O)C(c1cccs1)N(C(=O)/C=C\C(=O)O)c1c(Cl)cccc1CO (stereo not given) | -0.939 and -0.559 | -0.69 (inactive) and -0.768 (inactive) | -0.18 (inactive) and -0.317 (inactive) | 0.401 (inactive) and 0.461 (inactive) | -0.0837 (inactive) and -0.677 (inactive) | -0.0138 (inactive) and -0.374 (inactive) | 0.246 (inactive) and 0.0068 (inactive) | 0.425 (inactive) and 0.212 (inactive) | -0.394 and -0.42 | -0.158 and -0.378 |
| CC(C)[Si]1(C(C)C)OCc2cc(CCCc3cc4c(c(CCc5ccccc5)n3)[Si](C(C)C)(C(C)C)OC4)nc(CCc3ccccc3)c21 | 0.926 and -0.531 | -15.4 (active) and 0.852 (inactive) | -0.78 (inactive) and -0.186 (inactive) | -0.351 (inactive) and 0.681 (inactive) | 0.35 (inactive) | -0.656 (inactive) and 0.13 (inactive) | 1.87 (inactive) and -0.184 (inactive) | 1.19 (inactive) and -0.0698 (inactive) | 0.583 and -1.16 | -0.0095 and -0.111 |
| Cc1cc2c(nc1C)CCCN2CC(O)CN1CCCc2nc(-c3ccc(Br)cc3)ccc21 (stereo not given) | -0.366 and -0.367 | -7.09 (inactive) and -1.64 (inactive) | -0.959 (inactive) and -0.771 (inactive) | 1.95 (inactive) and 1.18 (inactive) | -0.257 (inactive) and -0.0569 (inactive) | 1.37 (inactive) and 0.795 (inactive) | -0.342 (inactive) and 0.458 (inactive) | -0.752 (inactive) and 0.0169 (inactive) | 0.0199 and -0.821 | 1.1 and 1.9 |
